Experimental data taken from PubChem BioAssay AID1159580 (chemical genetic matrix, 2015).
Screen size: about 5,500 compounds; about 2,000 (36%) were called active. Inconclusive results (about 18%) are left out. Cut-off read from the data, not from the text of the source: active = normalized growth mostly below about 0.91 (no sharp cut-off); inconclusive = no clear call, values can overlap the other calls; inactive = mostly above about 0.92. The list shows a part of the results.

Assay: chemical genetic growth profiling, strain panel (AID 1159580);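 note: tested at 20 µM; growth read once vehicle control cultures reached saturation at 30 °C; 1 = growth at the plate median or of vehicle wells; lower values mean less growth of the strain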
Details: growth OD

Measured: normalized growth

C[C@]12CCC3C(CC[C@H]4C[C@@H](O)CC[C@]34C)C1CC[C@@H]2O (stereo partly specified)
inactive: S. cerevisiae deletion strains, locus YAL013W, strain DEP1, active compounds read low 1 | S. cerevisiae deletion strains, locus YBR021W, strain FUR4, active compounds read low 1.01 | S. cerevisiae deletion strains, locus YBR229C, strain ROT2, active compounds read low 1.03 | S. cerevisiae deletion strains, locus YCL029C, strain bik1, active compounds read low 0.968 | S. cerevisiae deletion strains, locus YDL035C, strain GPR1, active compounds read low 0.864 | S. cerevisiae deletion strains, locus YDL074C, strain BRE1, active compounds read low 0.991 | S. cerevisiae deletion strains, locus YDL101C, strain DUN1, active compounds read low 1.01 | S. cerevisiae deletion strains, locus YDL134C, strain PPH21, active compounds read low 1.02 | S. cerevisiae deletion strains, locus YDL185W, strain tfp1, active compounds read low 0.988 | S. cerevisiae deletion strains, locus YDL192W, strain arf1, active compounds read low 0.996 | S. cerevisiae deletion strains, locus YDR101C, strain arx1, active compounds read low 1.01 | S. cerevisiae deletion strains, locus YDR150W, strain NUM1, active compounds read low 1.02 | S. cerevisiae deletion strains, locus YDR162C, strain NBP2, active compounds read low 0.958 | S. cerevisiae deletion strains, locus YDR318W, strain mcm21, active compounds read low 0.972 | S. cerevisiae deletion strains, locus YDR388W, active compounds read low 1.03 | S. cerevisiae deletion strains, locus YDR502C, strain sam2, active compounds read low 1.01 | S. cerevisiae deletion strains, locus YEL061C, strain CIN8, active compounds read low 1.03 | S. cerevisiae deletion strains, locus YER110C, active compounds read low 1.01 | S. cerevisiae deletion strains, locus YER155C, strain BEM2, active compounds read low 1.04 | S. cerevisiae deletion strains, locus YER167W, strain BCK2, active compounds read low 0.986 | S. cerevisiae deletion strains, locus YGL078C, strain dbp3, active compounds read low 0.973 | S. cerevisiae deletion strains, locus YGL086W, strain mad1, active compounds read low 0.954 | S. cerevisiae deletion strains, locus YGL248W, strain PDE1, active compounds read low 1.02 | S. cerevisiae deletion strains, locus YGR078C, strain PAC10, active compounds read low 1 | S. cerevisiae deletion strains, locus YGR135W, strain pre9, active compounds read low 0.973 | S. cerevisiae deletion strains, locus YGR229C, strain SMI1, active compounds read low 1.02 | S. cerevisiae deletion strains, locus YHR030C, strain SLT2, active compounds read low 1.04 | S. cerevisiae deletion strains, locus YHR079C, strain IRE1 (second series), active compounds read low 0.993 | S. cerevisiae deletion strains, locus YHR094C, strain hxt1, active compounds read low 1.02 | S. cerevisiae deletion strains, locus YHR129C, strain ARP1, active compounds read low 1.03 | S. cerevisiae deletion strains, locus YHR200W, strain rpn10, active compounds read low 0.985 | S. cerevisiae deletion strains, locus YIL066C, strain RNR3, active compounds read low 0.953 | S. cerevisiae deletion strains, locus YIL073C, strain SPO22, active compounds read low 0.91 | S. cerevisiae deletion strains, locus YIL125W, strain kgd1, active compounds read low 1.02 | S. cerevisiae deletion strains, locus YIR030C, strain dcg1, active compounds read low 1.03 | S. cerevisiae deletion strains, locus YJL095W, strain BCK1, active compounds read low 1.01 | S. cerevisiae deletion strains, locus YJL134W, strain LCB3, active compounds read low 1.02 | S. cerevisiae deletion strains, locus YJL168C, strain set2, active compounds read low 1.03 | S. cerevisiae deletion strains, locus YJL187C, strain SWE1 (second series), active compounds read low 1 | S. cerevisiae deletion strains, locus YJR043C, strain POL32, active compounds read low 0.965 | S. cerevisiae deletion strains, locus YJR075W, strain HOC1, active compounds read low 1.04 | S. cerevisiae deletion strains, locus YKL068W, active compounds read low 1.02 | S. cerevisiae deletion strains, locus YKL085W, strain MDH1 (second series), active compounds read low 1.02 | S. cerevisiae deletion strains, locus YKL085W, strain MDH1, active compounds read low 1.02 | S. cerevisiae deletion strains, locus YKL190W, strain CNB1, active compounds read low 1.02 | S. cerevisiae deletion strains, locus YKR001C, strain vps1, active compounds read low 0.964 | S. cerevisiae deletion strains, locus YLR058C, strain SHM2, active compounds read low 1.02 | S. cerevisiae deletion strains, locus YLR102C, strain apc9, active compounds read low 1.02 | S. cerevisiae deletion strains, locus YLR268W, strain sec22, active compounds read low 0.997 | S. cerevisiae deletion strains, locus YLR330W, strain CHS5, active compounds read low 1.03 | S. cerevisiae deletion strains, locus YLR342W, strain FKS1 (second series), active compounds read low 0.87 | S. cerevisiae deletion strains, locus YLR371W, strain rom2, active compounds read low 0.994 | S. cerevisiae deletion strains, locus YLR418C, strain cdc73, active compounds read low 1.13 | S. cerevisiae deletion strains, locus YML016C, strain PPZ1, active compounds read low 1.03 | S. cerevisiae deletion strains, locus YML032C, strain rad52, active compounds read low 0.931 | S. cerevisiae deletion strains, locus YML124C, strain tub3, active compounds read low 1.03 | S. cerevisiae deletion strains, locus YMR078C, strain ctf18, active compounds read low 1.03 | S. cerevisiae deletion strains, locus YMR223W, strain ubp8, active compounds read low 0.953 | S. cerevisiae deletion strains, locus YMR263W, strain SAP30, active compounds read low 1.01 | S. cerevisiae deletion strains, locus YMR307W, strain GAS1, active compounds read low 1.02 | S. cerevisiae deletion strains, locus YNL067W, strain RPL9B, active compounds read low 0.938 | S. cerevisiae deletion strains, locus YNL128W, strain TEP1, active compounds read low 1.01 | S. cerevisiae deletion strains, locus YNL153C, strain GIM3, active compounds read low 1.03 | S. cerevisiae deletion strains, locus YNL233W, strain BNI4, active compounds read low 1.02 | S. cerevisiae deletion strains, locus YNL250W, strain rad50, active compounds read low 0.968 | S. cerevisiae deletion strains, locus YNL271C, strain bni1, active compounds read low 1 | S. cerevisiae deletion strains, locus YNL307C, strain MCK1, active compounds read low 0.954 | S. cerevisiae deletion strains, locus YNL322C, strain KRE1, active compounds read low 1.03 | S. cerevisiae deletion strains, locus YOL006C, strain TOP1, active compounds read low 1.07 | S. cerevisiae deletion strains, locus YOL012C, strain htz1 1.81 | S. cerevisiae deletion strains, locus YOL147C, strain pex11, active compounds read low 1.04 | S. cerevisiae deletion strains, locus YOR061W, strain CKA2, active compounds read low 0.99 | S. cerevisiae deletion strains, locus YOR069W, strain VPS5, active compounds read low 1.02 | S. cerevisiae deletion strains, locus YOR136W, strain idh2, active compounds read low 1.02 | S. cerevisiae deletion strains, locus YOR144C, strain elg1, active compounds read low 1.01 | S. cerevisiae deletion strains, locus YOR316C, strain cot1, active compounds read low 1.03 | S. cerevisiae deletion strains, locus YPL055C, strain LGE1, active compounds read low 1.01 | S. cerevisiae deletion strains, locus YPL241C, strain CIN2, active compounds read low 1.02 | S. cerevisiae deletion strains, locus YPR119W, strain clb2, active compounds read low 1.04 | S. cerevisiae deletion strains, locus YPR141C, strain kar3, active compounds read low 1.04 | S. cerevisiae deletion strains, locus YPR163C, strain tif3, active compounds read low 1.01 | S. cerevisiae deletion strains, locus YPR167C, strain met16, active compounds read low 1.02 | S. cerevisiae deletion strains, strain wtn01, active compounds read low 0.989 | S. cerevisiae strains, strain wild type, active compounds read low 0.99
active: S. cerevisiae deletion strains, locus YGR252W, strain gcn5, active compounds read low 0.764 | S. cerevisiae deletion strains, locus YKL009W, strain mrt4, active compounds read low 0.793 | S. cerevisiae deletion strains, locus YLR039C, strain RIC1, active compounds read low 0.644 | S. cerevisiae deletion strains, locus YLR262C, strain YPT6, active compounds read low 0.507 | S. cerevisiae deletion strains, locus YNL298W, strain CLA4, active compounds read low 0.895 | S. cerevisiae deletion strains, locus YNR052C, strain pop2, active compounds read low 0.88 | S. cerevisiae deletion strains, locus YOR184W, strain ser1, active compounds read low 0.836
